{"source": "PubChem BioAssay AID1725", "about": "(National Center for Advancing Translational Sciences (NCATS), 2009)", "note": "The list shows a part of the results. Results filed as inconclusive are left out. A number with no mark means an inactive call. Calls of active or inactive are those of the source. Calls follow the shape of the dose curve; as a rule, active = well fitted inhibition curve with a large enough effect; inconclusive = small, poorly fitted or top-dose-only effect, or effect the other way; inactive = no such curve, though single readings can be large or run the other way.", "data": [{"assay": "Confirmation Concentration-Response Assay for Inhibitors of the ERK Signaling Pathway using a Homogeneous Screening Assay; Stimulation with EGF", "settings": "HEK293 EGF-stimulated ERK phosphorylation, AlphaScreen; series mostly up to 57.5 µM; activity change, negative = inhibition: at the top concentration", "source_text": "qHTS Assay for Inhibitors of the ERK Signaling Pathway using a Homogeneous Screening Assay\nNIH Chemical Genomics Center [NCGC]\nNIH Molecular Libraries Screening Centers Network [MLSCN]\nAssay Submitter (PI): Dr. Wei Zheng, NCGC/NIH\nThe Ras/extracellular-signal-regulated kinase (ERK) mitogen activated protein (MAP) kinase signaling pathway (ERK1/2 cascade) plays is a key role in transmitting signals from the cell surface to the nucleus (Nishida and Gotoh 1993; Chang and Karin, 2001). The cascade is initiated by the small G-protein Ras, which recruits Raf […], where activation occurs. Alternatively, this pathway can be activated by elevating intracellular cAMP.\nActivation of the ERK pathway is essential in increased cell division and cell survival. Sustained and constitutive activation of the ERK pathway, however, has been linked to uncontrolled cell proliferation, increased cell survival, and tumor progression. Thus, the ERK has been as an attractive target for cancer chemotherapy in the past few years (Sebolt-Leopold and Herrera, 2004). Given its physiological and pathological importance, assessment of ERK phosphorylation has been broadly performed in both basic research and drug discovery. Most assays for the measurement of ERK phosphorylation use the antibody-based detection methods, such as western blot and ELISA. These assays require multiple reagent additions with cell wash steps and are not suitable for high-throughput screening.\nThe current cell-based ERK phosphorylation assay was performed using AlphaScreen platform. AlphaScreen is a two bead-based proximity-dependent chemical energy transfer luminescent assay platform. […]\nHEK293 cells stably expressing type-1 vasopressin receptor (V1b) were maintained in DMEM medium (Invitrogen, Carlsbad, CA) at 37C under a humidified atmosphere containing 5% CO2 and 95% air. […] The ERK phosphorylation in cells was determined using an AlphaScreen assay kit provided by PerkinElmer. […] AC50 values were determined from concentration-response data modeled with the standard Hill equation. […]", "units": {"activity change, negative = inhibition": "%"}, "values": [{"molecule": "CCCNc1ncnc2sc(C)c(C)c12", "activity change, negative = inhibition": -8.99}, {"molecule": "CN(C)c1cc2c(Nc3ccc4c(cnn4Cc4ccccc4)c3)ncnc2cn1", "Potency": "2.82 µM (active)"}, {"molecule": "CN(C)c1ccc(Nc2c3c4c(cccc4n(C)c2=O)C(=O)c2ccccc2-3)cc1", "Potency": "11.2 µM (active)"}]}]}
